Test results reported in PubChem BioAssay (NCATS).
Records with an inconclusive call do not appear. A call without a number means that no potency is given here. Active and inactive are the calls of the source. The call rests on the fitted dose curve; in most records, active means well fitted inhibition curve with a large enough effect; inconclusive means small, poorly fitted or top-dose-only effect; inactive means flat fitted curve, though single readings scatter. Bridge positions count the residues as written; N and C are the ends. Square brackets hold non-standard residues; d marks the D form. Peptide text beside a SMILES is read from it. * marks the point of attachment. Ileψ(thiazoline)Cys = CC[C@H](C)[C@H](N)C1=N[C@H](C(=O)*)CS1; d(aIle) = CC[C@H](C)[C@@H](N)C(=O)O; dOrn = NCCC[C@@H](N)C(=O)O
Potency means the concentration at half of the fitted maximal effect.

Each compound was assayed on ATS95 (assay: qHTS profiling for inhibitors of Plasmodium falciparum proliferation (AID 504749; further: nearly all actives have a fitted effect of over 60% in size)). Conditions: P. falciparum in erythrocytes, SYBR Green DNA, 72 h; series mostly up to 12.8 µM.
Outline: (§1)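 P. falciparum-infected erythrocytes (0.3% parasitemia, 2.5% hematocrit) incubated with compound 72 h at 37 C, 5% CO2. Parasite DNA detected by SYBR Green after lysis, overnight at room temperature; normalised to 0.29 uM artemisinin and DMSO.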
With C[C@@H]1C[C@H]2[C@@H]3C[C@H](F)C4=CC(=O)C=C[C@@]4(C)[C@]3(F)[C@H](O)C[C@]2(C)[C@@]1(O)C(=O)CO the Potency was “inactive”. In the case of C[C@H](O)Cn1cnc2c1c(=O)n(C)c(=O)n2C, the Potency was “inactive”. CCCCC[C@H](O)/C=C\[C@@H]1[C@H](O)CC(=O)[C@@H]1CCCCCCC(=O)O was tested, and the Potency was “inactive”. In the case of CC(=C(CCOP(=O)(O)O)SC(=O)c1ccccc1)N(C=O)Cc1cnc(C)nc1N, the Potency was “inactive”. NC[C@@H]1O[C@@H](O[C@H]2[C@H](O)[C@H](O[C@@H]3O[C@H](CO)[C@@H](O)[C@H](N)[C@@H]3O)[C@@H](N)C[C@H]2N)[C@H](N)C[C@@H]1O was tested, and the Potency was “inactive”. In the case of CCc1c(C)[nH]c2c1C(=O)[C@H](CN1CCOCC1)CC2, the Potency was “inactive”. With C=C1c2c(Cl)ccc(O)c2C(O)=C2C(=O)[C@@]3(O)C(O)=C(C(N)=O)C(=O)[C@@H](N(C)C)[C@@H]3[C@@H](O)[C@H]12 the Potency was “inactive”. In the case of CC[C@H](C)[C@H](N)C1=N[C@H](C(=O)N[C@@H](CC(C)C)C(=O)N[C@@H](CCC(=O)O)C(=O)N[C@@H](C(=O)N[C@H]2CCCCNC(=O)[C@@H](CC(N)=O)NC(=O)[C@@H](CC(=O)O)NC(=O)[C@@H](Cc3cnc[nH]3)NC(=O)[C@@H](Cc3ccccc3)NC(=O)[C@@H]([C@@H](C)CC)NC(=O)[C@@H](CCCN)NC2=O)[C@@H](C)CC)CS1 ({Ileψ(thiazoline)Cys}-LE[d(aIle)]K[dOrn][d(aIle)][dF][dH][dD][dN]; lactam 4-C), the Potency was “inactive”. For O=C(N/N=C\c1ccc([N+](=O)[O-])o1)c1ccc(O)cc1, the Potency was 3.16 µM (active). In the case of CCOC(=O)O[C@@H](C)OC(=O)[C@@H]1N2C(=O)[C@@H](NC(=O)[C@@H](N)c3ccccc3)[C@H]2SC1(C)C, the Potency was “inactive”. With Cc1ccsc1/C=C\C1=NCCCN1C the Potency was “inactive”. In the case of O=C(O)COCCN1CCN([C@@H](c2ccccc2)c2ccc(Cl)cc2)CC1, the Potency was “inactive”. With C#C[C@]1(O)CC[C@@H]2[C@H]3CCC4=CCCC[C@@H]4[C@@H]3CC[C@@]21C the Potency was “inactive”. With CC1(C)[C@@H](OC(=O)CCC(=O)O)CC[C@@]2(C)[C@H]1CC[C@@]1(C)[C@H]2C(=O)C=C2[C@H]3C[C@](C)(C(=O)O)CC[C@]3(C)CC[C@@]21C the Potency was “inactive”. In the case of C[C@H](CCC(=O)O)[C@H]1CC[C@@H]2[C@@H]3[C@@H](O)C[C@H]4C[C@@H](O)CC[C@@]4(C)[C@H]3CC[C@@]21C, the Potency was “inactive”.

Each compound was assayed on C2A in the same assay as above. Conditions: P. falciparum in erythrocytes, SYBR Green DNA, 72 h; series mostly up to 12.8 µM.
Outline: as §1
C[C@@H]1C[C@H]2[C@@H]3C[C@H](F)C4=CC(=O)C=C[C@@]4(C)[C@]3(F)[C@H](O)C[C@]2(C)[C@@]1(O)C(=O)CO was tested, and the Potency was “inactive”. C[C@H](O)Cn1cnc2c1c(=O)n(C)c(=O)n2C was tested, and the Potency was “inactive”. For CCCCC[C@H](O)/C=C\[C@@H]1[C@H](O)CC(=O)[C@@H]1CCCCCCC(=O)O, the Potency was “inactive”. With CC(=C(CCOP(=O)(O)O)SC(=O)c1ccccc1)N(C=O)Cc1cnc(C)nc1N the Potency was “inactive”. With NC[C@@H]1O[C@@H](O[C@H]2[C@H](O)[C@H](O[C@@H]3O[C@H](CO)[C@@H](O)[C@H](N)[C@@H]3O)[C@@H](N)C[C@H]2N)[C@H](N)C[C@@H]1O the Potency was “inactive”. With CCc1c(C)[nH]c2c1C(=O)[C@H](CN1CCOCC1)CC2 the Potency was “inactive”. For CCC(=O)OCC(=O)[C@@]1(OC(=O)CC)[C@H](C)C[C@@H]2[C@@H]3[C@H]([C@@H](O)C[C@@]21C)[C@]1(C)C=CC(=O)C=C1C[C@@H]3Cl, the Potency was “inactive”. For CC[C@H](C)[C@H](N)C1=N[C@H](C(=O)N[C@@H](CC(C)C)C(=O)N[C@@H](CCC(=O)O)C(=O)N[C@@H](C(=O)N[C@H]2CCCCNC(=O)[C@@H](CC(N)=O)NC(=O)[C@@H](CC(=O)O)NC(=O)[C@@H](Cc3cnc[nH]3)NC(=O)[C@@H](Cc3ccccc3)NC(=O)[C@@H]([C@@H](C)CC)NC(=O)[C@@H](CCCN)NC2=O)[C@@H](C)CC)CS1 ({Ileψ(thiazoline)Cys}-LE[d(aIle)]K[dOrn][d(aIle)][dF][dH][dD][dN]; lactam 4-C), the Potency was “inactive”. O=C(N/N=C\c1ccc([N+](=O)[O-])o1)c1ccc(O)cc1 was tested, and the Potency was 3.16 µM (active). With C[C@@H](CNC1CCCCC1)OC(=O)c1ccccc1 the Potency was “inactive”. CCOC(=O)O[C@@H](C)OC(=O)[C@@H]1N2C(=O)[C@@H](NC(=O)[C@@H](N)c3ccccc3)[C@H]2SC1(C)C was tested, and the Potency was “inactive”. Cc1cccc(CN2CCN([C@@H](c3ccccc3)c3ccc(Cl)cc3)CC2)c1 was tested, and the Potency was “inactive”. With Cc1ccsc1/C=C\C1=NCCCN1C the Potency was “inactive”. O=C(O)COCCN1CCN([C@@H](c2ccccc2)c2ccc(Cl)cc2)CC1 was tested, and the Potency was “inactive”. In the case of C#C[C@]1(O)CC[C@@H]2[C@H]3CCC4=CCCC[C@@H]4[C@@H]3CC[C@@]21C, the Potency was “inactive”. For CC1(C)[C@@H](OC(=O)CCC(=O)O)CC[C@@]2(C)[C@H]1CC[C@@]1(C)[C@H]2C(=O)C=C2[C@H]3C[C@](C)(C(=O)O)CC[C@]3(C)CC[C@@]21C, the Potency was “inactive”. C[C@H](CCC(=O)O)[C@H]1CC[C@@H]2[C@@H]3[C@@H](O)C[C@H]4C[C@@H](O)CC[C@@]4(C)[C@H]3CC[C@@]21C was tested, and the Potency was “inactive”. With CN1CCO[C@H](c2ccccc2)c2ccccc2C1 the Potency was “inactive”.
